Measured values published in the OligoGym collection.

biological target: CACNA1S; assay: pooled miR-30 sensor sort-seq; sequence = guide strand; conditions: shRNA

Going from TTGAGGACAATCTCCACAGTGA to TCTGAAGTCCTCAACATCCATG, the sensor-assay potency score (higher = more potent) falls from -0.144 to -1.41.

Going from TTGAGCAGGATGTAGTTGCCAC to ATACTGTACACATTGGCGCTGG, the sensor-assay potency score (higher = more potent) rises from -0.202 to 0.068.

Compared with TAGTATGCAAAGTTGGTGCCAC, ATTAGATTCAAACTCATCGATT is lower in sensor-assay potency score (higher = more potent): 0.194 for the first, -0.846 for the second.

Going from TCTAGTTGCTGCTTCTCCCGGA to TTGGTGATCTTGAAGATCCTCA, the sensor-assay potency score (higher = more potent) falls from 0.563 to 0.453.

Compared with TTGTCGAAGTGGAAGTCGCTGT, TTGAGGTCCAGTCTTCCCCTGT is lower in sensor-assay potency score (higher = more potent): -0.229 for the first, -0.528 for the second.

First: TCTTGTACTCAGTCTCTCCCTG
Second: TTGATCTTGAGTGCCGTGCGGA
The sensor-assay potency score (higher = more potent) of the first is higher: 0.136 for the first, -0.578 for the second.

Going from TTGAGGATCATCTCCAGGGTGA to TTGATCAGCCTCATGACACGGA, the sensor-assay potency score (higher = more potent) rises from -0.175 to 0.698.

Compared with TTCATCAGCATCTCAGTGGTGA, TACACGTAGTAGTAGCCCCTGC is lower in sensor-assay potency score (higher = more potent): 0.298 for the first, -0.425 for the second.

Compared with TTACCTTCCGTCTTGATCTTGA, TAGTAGTATGCAAAGTTGGTGC is lower in sensor-assay potency score (higher = more potent): 0.578 for the first, -0.181 for the second.

Going from TTTAAGGATCTGATTTCTCATG to TACATCTTCATCAGCATCTCAG, the sensor-assay potency score (higher = more potent) rises from -1.14 to -0.408.

Compared with TTCCAGGAAGTTGTCCACCTGG, TATCTCAGCAAACTGGAGGGGT is higher in sensor-assay potency score (higher = more potent): -0.276 for the first, -0.123 for the second.

First: TTCAGCATCTCCACACAGGGTT
Second: TTGGACAAGTCGGTGCACCTGA
The sensor-assay potency score (higher = more potent) of the first is higher: 0.136 for the first, 0.00785 for the second.

biological target: CACNA2D4; assay: as above; conditions: shRNA

Going from TCGATTGTCTCGGTCCGCCTGG to TAATAGTCGAACACCAGGGATT, the sensor-assay potency score (higher = more potent) falls from -0.412 to -1.39.

Compared with TTGTAATAGTCGAACACCAGGG, TATACTTCTCAAACACCGGCTC is higher in sensor-assay potency score (higher = more potent): -0.554 for the first, -0.108 for the second.

Going from TTCCAGAGGAATCTTGGCCTGT to TTTATACCTGGATAGATCCTGA, the sensor-assay potency score (higher = more potent) falls from 0.14 to -0.0984.

Compared with TTATACTTCTCAAACACCGGCT, TTGTTGTCGATGACGAAGCAGT is lower in sensor-assay potency score (higher = more potent): -0.014 for the first, -0.871 for the second.

Compared with TTTGACTTCTGTCGCCTCCTGC, TCAGGTGTCAGGAACTTCCTGT is higher in sensor-assay potency score (higher = more potent): -0.115 for the first, 0.631 for the second.

First: TCTGTGATGCAGTAGATCCAGT
Second: TTGGAGATCAGAATGAACCCGT
The sensor-assay potency score (higher = more potent) of the first is lower: -0.578 for the first, 0.657 for the second.
